Columns and labels:
[1] = target: T1, Aspartate--tRNA(Asp/Asn) ligase (Mycobacterium tuberculosis (strain ATCC 25618 / H37Rv)) (UniProt P9WFW3); test: Assay for Asp RNA synthetase-1 from Mycobacterium tuberculosis; assay type: functional; parameters: scale not given: direction of the effect not stated beside the values; conditions: 30 µM; also: in the data most compounds retested in dose-response had high values
T1 sequence (whole entry): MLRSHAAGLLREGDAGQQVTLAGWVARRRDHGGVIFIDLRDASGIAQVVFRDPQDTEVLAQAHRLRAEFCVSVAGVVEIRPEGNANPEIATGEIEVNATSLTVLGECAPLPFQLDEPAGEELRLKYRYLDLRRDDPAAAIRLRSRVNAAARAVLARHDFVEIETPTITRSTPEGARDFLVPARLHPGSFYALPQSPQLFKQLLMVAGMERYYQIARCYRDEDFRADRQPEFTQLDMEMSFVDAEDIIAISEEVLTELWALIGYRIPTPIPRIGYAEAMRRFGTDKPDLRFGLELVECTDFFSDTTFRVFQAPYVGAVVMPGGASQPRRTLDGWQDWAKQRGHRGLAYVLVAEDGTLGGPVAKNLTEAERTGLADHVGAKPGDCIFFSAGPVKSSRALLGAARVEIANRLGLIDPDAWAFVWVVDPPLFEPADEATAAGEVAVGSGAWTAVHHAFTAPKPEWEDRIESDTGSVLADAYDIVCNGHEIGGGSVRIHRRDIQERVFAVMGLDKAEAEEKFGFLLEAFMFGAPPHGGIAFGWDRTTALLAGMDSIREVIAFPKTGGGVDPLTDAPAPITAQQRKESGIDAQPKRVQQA

[2] = target: Shiga toxin 2 (Escherichia coli O157:H7) (UniProt P09385+P09386); test: E. coli 0.157:H7 Shiga Toxin SOP - stx2 screening assay; assay type: functional; parameters: scale not given: direction of the effect not stated beside the values; conditions: 30 µM

Compound	Percent Effect [1] [%]	Percent Effect [2] [%]
CN(Cc1ccco1)[C@@H]1CN(Cc2ccco2)[C@@H]2CCCO[C@H]12	-1.66	0.222
O=C(NCc1cccs1)C1CN(C(=O)c2cccs2)CC12CCOCC2 (stereo unspecified)	6.61	5.39
CNC(=O)CCc1cc(C)nc(C2CCCN2)c1 (stereo unspecified)	0.0149	-4.41
CN1CCCC1CNC(=O)c1nnn(-c2ccc(F)cc2)c1C1CC1 (stereo unspecified)	3.7	-26
O=C(COc1ccccc1)N1CCC[C@]2(C[C@H](OCC3CC3)CO2)C1	1.3	-10.4
Cn1ccnc1CN1CCN(CCOc2ccccc2C#N)CC1	-0.506	16.8
CC(=O)N1CCN(Cn2nc(-c3ccc(F)cc3)oc2=O)CC1	0.698	-18.6
Cc1noc(CN2Cc3ccccc3CC2c2nnc(C)o2)n1 (stereo unspecified)	-2.54	-7.76
COc1ccccc1OCc1cc(C(=O)N2CC=CC2C(C)C)n[nH]1 (stereo unspecified)	-0.752	15.8
Cc1cccc(OCCC(=O)N(C)CCNS(C)(=O)=O)c1C	0.299	6.1
Cc1nc(CN2CCCC(NCc3ccsc3)C2)no1 (stereo unspecified)	3.1	-14.2
CN(CC1(O)CCCN(c2ccccn2)C1)C(=O)Cc1ccsc1 (stereo unspecified)	1.53	13.7
CN(C)CCOCC1CN(CC2CCOCC2)Cc2nnn(C)c21 (stereo unspecified)	-1.11	-12.4
CCCOc1ccc(NC(=O)NCCC(=O)N(C)C)cc1Cl	1.09	-67.2
O=S(=O)(c1ccccc1Cl)N1CCc2nc(C3CCNCC3)ncc2C1	-6.28	-9.83
CN(C)Cc1ccnc(C2CCCN2Cc2cc[nH]n2)n1 (stereo unspecified)	-4.42	9.83
O=C(NCCOCC(F)(F)F)c1ccc(-c2ccco2)[nH]c1=O	0.409	20.7
CC(Cc1ccco1)NC(=O)Nc1ccc(S(C)(=O)=O)nc1 (stereo unspecified)	1.12	-17.3
